Source: PubChem BioAssay
Hits are enriched below; roughly 19% of the tested compounds scored in any of these assays.
Marburg entry inh: inhibitors of Marburg virus binding or cell entry | Potency, µM (series often up to 37.8 µM), for the others: at the top dose activity change, negative = inhibition, actives largely listed as inhibitors | 300,000 compounds, 1.8% hits | Marburg virus pseudotyped entry inhibition, cell reporter; calls by dose curve; tested in HEK293 cells; note: potency is the fitted concentration of half-maximal effect; % is set by controls: 0 for no effect and ±100 for the full control effect
Pf growth 96h: P. falciparum growth inhibition at 96 hours; 320,000 compounds, 6.9% hits; Potency, µM (series often up to 28.7 µM), inactives show at the highest dose activity change, negative = inhibition, most hits filed as inhibitors; P. falciparum luciferase reporter growth, 96 h; note: potency is the fitted concentration of half-maximal effect; % is set by controls: 0 for no effect and ±100 for the full control effect
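P. falciparum expressing integrated firefly luciferase grown in erythrocytes (2% hematocrit, 0.05% parasitemia final) with compounds for 96 hours at 37 C, 5% CO2. Growth inhibition read as loss of luminescence after adding luciferase detection reagent.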
Shiga toxin inh: Shiga toxin inhibition | Vero cells, Shiga toxin protein synthesis inhibition reporter | inhibition, % at 38.7 µM | 290,000 compounds, 9.2% hits | AID 2315; in the data active = inhibition mostly above about 28%, no sharp cut-off; inactive = mostly below about 43%; note: 0% is about no effect
Pf growth 48h: inhibits P. falciparum growth in the first generation, 48 h; P. falciparum luciferase growth in erythrocytes, 48 h; Potency, µM (series often up to 28.7 µM), for the others: top-dose activity change, negative = inhibition, most hits filed as inhibitors; 310,000 compounds, 5.9% hits; note: potency is the fitted concentration of half-maximal effect; % is set by controls: 0 for no effect and ±100 for the full control effect
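Here the parasites carry a stable luciferase gene and grow inside erythrocytes in Albumax-based RPMI medium with compound for one erythrocytic cycle. Activity is scored as loss of luminescent signal.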
Cycloheximide cs: affects cycloheximide protein synthesis inhibition readout, counter-screen; cell reporter, cycloheximide protein synthesis inhibition counterscreen; max response, %; 300,000 compounds, 12% hits; in the data active = max response mostly above about 13%, no sharp cut-off; inactive = mostly below about 14%; note: read at 38.3 µM for the half of the compounds with a filed dose; 0% is about no effect
Lassa entry inh: Lassa virus entry inhibition | Potency, µM (doses to about 37.9 µM), without a hit: at the highest dose activity change, negative = inhibition, hits mostly inhibitors | 300,000 compounds, 1.2% hits | Lassa virus pseudotype entry inhibition, cell reporter | AID 540256; calls by dose curve; tested in HEK293 cells; note: potency is the fitted concentration of half-maximal effect; % is set by controls: 0 for no effect and ±100 for the full control effect; nearly all actives have a fitted effect of over 50% in size
Active calls of the source: *; ? = inconclusive; / = not tested or not shown; [ ] = another dose, or the depositor's remark. Unless noted, calls come from the whole dose curve; as a rule, active = well fitted inhibition curve with a large enough effect; inconclusive = small, poorly fitted or top-dose-only effect, or another doubt; inactive = no such curve, though single readings can be large or run the other way.

SMILES	Marburg entry inh	Pf growth 96h	Shiga toxin inh	Pf growth 48h	Cycloheximide cs	Lassa entry inh
CCN(CC)CCNC(=O)c1ccc(NC(=O)c2cn(-c3ccccc3)nc2-c2cccs2)cc1	/	?	42	12µM*	6	/
COc1cc(C)c(Cl)cc1S(=O)(=O)N1CCCC1	-12%[46.1 µM]	?	-6	-3%	3	-7%[46.1 µM]
O=C(NCCC(=O)N1CCCCCCC1)c1ccc(Br)cc1	/	10µM*	/	13µM*	/	/
C=CCn1c(=O)c2ccccc2n2c(SC(C)C(=O)Nc3nc(-c4ccccc4)cs3)nnc12 (stereo unspecified)	-12%[46.1 µM]	?	10	10µM*	-5	-1%
O=C(NCCc1c[nH]c2ccccc12)C(=O)Nc1ccccc1	/	?	83	130%	29*	/
CCCCC(=O)Nc1cc(-c2nc3ccccc3o2)ccc1OC	/	/	/	/	/	-7%[46.1 µM]
CCOC(=O)CC(=O)Nc1ccn[nH]1	/	11%	8	6%	-1	/
C=Cc1ccc(C(=O)N2CCCC(Nc3ccc4c(c3)OCCO4)C2)cc1 (stereo unspecified)	6%	-6%	15	?	12*	0%
COc1ccc(C2=COc3ccccc3C(=O)N2)cc1	?	7%	56*	9%	21*	12%
CN(C)CCNC(=O)c1ccc2c(c1)N(Cc1ccc(F)cc1)CCS2	/	34%	-14	/	-1	/
CC(C)NS(=O)(=O)c1ccc(OCC(=O)Nc2ccc(F)cc2F)cc1	-14%	-32%	-13	/	-2	37%[14.3 µM]
Cc1ccccc1Nc1nn2c(=O)c3ccc(C(=O)NCc4ccccc4)cc3nc2s1	/	/	/	/	/	-16%[46.1 µM]
C=CCNc1sc(C(=O)c2cccs2)c(N)c1C#N	-22%	?	-7	36%	1	-29%
Cc1ccc(NC2CCCN(C(=O)c3ccc4[nH]ccc4c3)C2)cc1C (stereo unspecified)	16%	13µM*	-11	?	-1	?
CCC(=O)Nc1ccc2c(c1)C(=O)c1ccccc1C2=O	?	256%	76*	342%	36*	?
Cc1cc(=O)c2ccccc2[nH]1	24%	79%	-8	19%	-5	?
Nc1ncnc(Oc2cccc3cccnc23)c1[N+](=O)[O-]	?	53%	-2	?	-2	-29%
Cc1cc(C)n(CCO)c(=O)n1	4%	2.3µM*	6	9%	5	-3%
CSc1cccc(NC(=O)c2ccc(Cl)nc2)c1	4%	?	61*	?	40*	?
O=C1CC(c2c[nH]c3ccccc23)C(=O)N1c1ccccc1 (stereo unspecified)	11%	7.4µM*	18	11%	-2	-7%
CCCCNC(=O)C(=O)N/N=C/c1ccc(C(=O)OC)cc1	/	85%	-19	3%	5	/
Cc1ccc(-c2noc(CNS(=O)(=O)c3ccccc3)n2)cc1	3%	187%	39*	31%	43*	8%
OC(c1cc(C(F)(F)F)nc2c(Cl)cc(Cl)cc12)C1CCCCN1 (stereo unspecified)	?	0.0033µM*	-15	0.013µM*	-5	?
Cc1ccc(CNC(=O)CSCc2cccc(F)c2)cc1	14%[46.1 µM]	0%	65	86%	46*	9%
CN(C)c1ccc(CNC(=O)CCCN2C(=O)CCn3nc(-c4cccn4C)cc32)cc1	/	/	/	/	/	4%[46.1 µM]
SMILES	Marburg entry inh	Pf growth 96h	Shiga toxin inh	Pf growth 48h	Cycloheximide cs	Lassa entry inh
CC1CCCCN1CCNc1nc(=S)[nH]c2ccccc12 (stereo unspecified)	-3%	2.3µM*	-21	3%	-3	-5%
Cc1cc(NC(=O)C2C3C(=O)N(CC4CCCO4)C(C(=O)NC(C)(C)C)C34C=CC2(C)O4)no1 (stereo unspecified)	?	?	-4	7%	-1	-1%[46.1 µM]
CCC(C(=O)OC)n1cnc2c(nnn2-c2ccc(F)cc2)c1=O (stereo unspecified)	/	55%	17	-7%	9.1*	/
Cc1ccc(NC(=O)C2CCCN(C(=O)c3ccc(Cl)cc3)C2)cc1C (stereo unspecified)	?	69%	72*	106%	40*	?
O=C(O)c1ccc(COc2ccc([N+](=O)[O-])cc2)o1	11%[46.1 µM]	235%	26	35%	11	23%[46.1 µM]
COc1cc(CC(NC(C)=O)C(=O)NC2CCN(C(=O)Nc3ccccc3C)CC2)cc(OC)c1 (stereo unspecified)	1%[46.1 µM]	1.7µM*	38	14%	-2	-2%
COc1ccc(NC(=O)CNS(=O)(=O)c2ccccc2)cc1Cl	17%	48%	4	-3%	14*	-4%
Cc1ccc2[nH]c(-c3ccccc3)cc(=O)c2c1	0%	?	49	?	30*	/
Cn1cc(C=C2C(=O)Nc3cccnc32)c2ccccc21	/	/	32*	/	30*	?
CN(C)CC(NC(=O)c1cccc(S(=O)(=O)Nc2ccc3c(c2)OCO3)c1)c1ccccc1 (stereo unspecified)	/	4.1µM*	/	?	/	/
CCc1ccc2nc(N=C(N)N)nc(C)c2c1	?	33%	-13	?	-2	-5%
CCCCOc1ccc(CC(=O)NO)cc1	18%	0.23µM*	0	0.41µM*	-1	-11%
COCC1CCN(C(=O)c2cc(COc3ccc(OC)c4ccccc34)on2)C1 (stereo unspecified)	15%	/	/	/	/	?
COc1ccc(OC(=O)NCCc2ccccc2)cc1	?	110%	62*	110%	33*	?
Cc1[nH]nc2c1C(c1cccnc1)N(c1ccc(Br)cc1)C2=O (stereo unspecified)	-10%	?	13	-3%	0	?
COc1ccccc1NC(=S)N(Cc1cccnc1)Cc1ccccc1Cl	-25%[46.1 µM]	?	24	?	0	10%
COc1ccc2nc(/C=N/NC(=O)[C@@H]3CCCN3C(=O)OC(C)(C)C)ccc2c1	?	94%	76*	87%	46*	1%
O=C(NCCC1CC1(Cl)Cl)Nc1ccccc1 (stereo unspecified)	20%[46.1 µM]	61%	53*	-2%	19	-1%
Cc1ccc2nc3c(cc2c1)c(NC(=O)C1CCCO1)nn3CC(C)C (stereo unspecified)	15%	/	-2	?	7	-3%
O=C(Nc1ccc(Br)cc1)c1ccc(-n2cnnn2)cc1	30%[46.1 µM]	2%	1	2%	9	11%[46.1 µM]
